In the library only some 2.6% were active in any assay of this set; here they are far more common.
TGFb SMAD3 inh – qHTS for Inhibitors of TGF-b; HepG2 CAGA-GFP TGF-b/SMAD3 reporter, GFP fluorescence, 18 h; TGF-beta stimulated, 500 pg/mL final; Potency, µM (top dose mostly 46.1 µM), for inactives: top-dose activity, negative = inhibition, hits mostly inhibitors; actives 1.2% (n = 410,000); AID 588855, 2011; further: potency means the concentration at half of the fitted maximal effect; on the % scale 0 is the no-effect control and ±100 the full control effect; nearly all actives have a fitted effect of over 65% in size
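Using HEPG2 CAGA-GFP reporter cells at 1000 cells/well, we pinned test compounds, stimulated with recombinant TGF-beta (500 pg/mL final) and measured total well GFP after 18 h.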
ATXN2 expr inh – Primary qHTS for Inhibitors of ATXN expression; HEK-293 ATXN2-luciferase reporter, luminescence, 24 h; Potency, µM (doses to about 57 µM), inactives show at the highest dose activity change, negative = inhibition, most hits filed as inhibitors; actives 0.72% (n = 360,000); further: potency means the concentration at half of the fitted maximal effect; on the % scale 0 is the no-effect control and ±100 the full control effect; nearly all actives have a fitted effect of over 55% in size
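qHTS (up to 57 uM final) was run with 24 h compound exposure of reporter cells at 37 °C. Each well was multiplexed: SteadyGlo luminescence measured ATXN2-luciferase expression after a fluorogenic Gly-Phe-AFC viability readout (25 uM final).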
S2 tox – Viability Counterscreen for Primary qHTS for Inhibitors of ATXN expression | S2 cells (HEK-293 line with an ATXN2-luciferase reporter) viability, CellTiter-Fluor protease fluorescence, 24 h | Potency, µM (top dose mostly 56.7 µM), hits mostly cytotoxic | actives 0.49% (n = 400,000) | AID 651635, 2014; further: potency means the concentration at half of the fitted maximal effect; nearly all actives have a fitted effect of over 40% in size
HepG2 tox-1 – qHTS for Inhibitors of TGF-b: Cytotox Counterscreen; HepG2 CAGA-GFP viability, ATP luminescence, 18 h; Potency, µM (doses to about 46.1 µM), inactives show at the top dose activity change, negative = cytotoxicity, usual class: cytotoxic; actives 0.76% (n = 410,000); further: potency means the concentration at half of the fitted maximal effect
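HepG2 CAGA-GFP cells (1000/well, DMEM with 1% FBS) received compound, then TGF-beta at 500 pg/mL final, and were incubated 18 hours at 37 degrees C. Viability was read by CellTiter-Glo luminescence. Media-only wells were set as complete cell-killing and DMSO as no toxicity.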
uPA generation – qHTS for Inhibitors of Cell Surface uPA Generation | Potency, µM (titrated, usually from 38.3 µM), without a hit: at the top dose activity change, negative = inhibition, most hits filed as inhibitors | actives 0.31% (n = 330,000) | cell surface uPA generation assay, qHTS; active means well fitted inhibition curve with a large enough effect; inconclusive means small, poorly fitted or top-dose-only effect; inactive means no such curve, though single readings can be large or run the other way; tested in mouse RAW 264.7 cells; further: potency means the concentration at half of the fitted maximal effect; on the % scale 0 is the no-effect control and ±100 the full control effect; nearly all actives have a fitted effect of over 55% in size
Giardia kill – Small Molecules that selectively kill Giardia lamblia: qHTS. actives 0.15% (n = 340,000). activity change, % at 7.66 µM, hits read low. Giardia lamblia trophozoite viability; in the data active means activity change below about -80%; inconclusive means between about -30% and that limit;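 further: parasites exposed to compound for two days anaerobically before the ATP read; on the % scale 0 is the no-effect control and ±100 the full control effect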
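Luminescence from cellular ATP indicates surviving trophozoites (100 cells/well) following 48 hrs anaerobic compound treatment at 37 deg C; signal develops 15-30 min at room temperature.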
TGFb confirm – qHTS for Inhibitors of TGF-b: Confirmation of Cherry Picks; shares compounds with TGFb SMAD3 inh; HepG2 CAGA-GFP TGF-b reporter, GFP fluorescence, 18 h; cells stimulated with TGF-beta, 500 pg/mL; Potency, µM (top dose mostly 46.1 µM), for the others: at the top dose activity, negative = inhibition, most hits filed as inhibitors; actives 63% (n = 1,600); AID 720534, 2013; further: potency means the concentration at half of the fitted maximal effect; on the % scale 0 is the no-effect control and ±100 the full control effect; nearly all actives have a fitted effect of over 65% in size
HepG2 tox-2 – qHTS for Inhibitors of TGF-b: Cytotox Counterscreen for Cherry Picks; shares compounds with TGFb SMAD3 inh; HepG2 CAGA-GFP viability, ATP luminescence, 18 h; cells stimulated with TGF-beta, 500 pg/mL; Potency, µM (series often up to 46.1 µM), for inactives: top-dose activity, negative = cytotoxicity, actives largely listed as inhibitors; actives 27% (n = 1,600); AID 720535, 2013; further: potency means the concentration at half of the fitted maximal effect; on the % scale 0 is the no-effect control and ±100 the full control effect; nearly all actives have a fitted effect of over 70% in size
CCL64 TGFb inh – qHTS for Inhibitors of TGF-b: CCL64 Cells Orthogonal Assay for Cherry Picks; shares compounds with TGFb SMAD3 inh; CCL64 CAGA-GFP reporter, TGF-b stimulated, GFP fluorescence, 18 h; Potency, µM (series often up to 46.1 µM), inactives show at the top dose activity, negative = inhibition, usual class: inhibitors; actives 41% (n = 1,600); further: potency means the concentration at half of the fitted maximal effect; nearly all actives have a fitted effect of over 65% in size
TGFb COP inh – qHTS for Inhibitors of TGF-b: Hit Validation in HepG2 Cells using COP promoter; HepG2 COP-GFP TGF-b reporter, GFP fluorescence, 18 h; cells stimulated by added recombinant TGF-beta; shares compounds with TGFb SMAD3 inh; AID 720537, 2013; Potency, µM (highest dose often 46.1 µM), for inactives: at the top dose activity, negative = inhibition, usual class: inhibitors; actives 3% (n = 1,600); further: potency means the concentration at half of the fitted maximal effect; nearly all actives have a fitted effect of over 70% in size
* hit, by the source's call; i = inactive; u = inconclusive; x = no result given. Unless noted, the call rests on the fitted dose curve; in most records, active means well fitted curve in the direction sought with a large enough effect; inconclusive means small, poorly fitted or top-dose-only effect, or another doubt; inactive means no such curve, though single readings can be large; an effect the other way counts as inactive or inconclusive.

SMILES | TGFb SMAD3 inh | ATXN2 expr inh | S2 tox | HepG2 tox-1 | uPA generation | Giardia kill | TGFb confirm | HepG2 tox-2 | CCL64 TGFb inh | TGFb COP inh
O=C1N[C@@H](Cc2ccccc2)COC(=O)[C@@H](Cc2ccc(F)cc2)CC/C=C/C[C@@H]1CC(=O)N(CCO)Cc1ccccc1 | 22µM* | u | u | 5% | u | 1 | 16µM* | -27% | 23µM* | 28%
O=[N+]([O-])c1ccc(S(=O)(=O)c2cccc(C(F)(F)F)c2)nc1 | 6.3µM* | u | 16µM* | 13µM* | -13% | 0 | 3.7µM* | 7.3µM* | 2.6µM* | 16µM*
COc1ccc2cc(-c3ccccc3F)ncc2c1 | u | 67% | i | -31% | u | -14 | -9% | -21% | 0% | 9%
CCNC(=O)N(CC)C[C@H]1N[C@@](Cc2ccccc2)(C(=O)OC)[C@H]2C(=O)N(Cc3ccccc3)C(=O)[C@@H]12 | 33% | 1% | i | 1% | 6% | 4 | x | x | x | x
CC(C)c1ccc(/C=C(\c2nc3ccccc3[nH]2)S(=O)(=O)c2ccccc2)cc1 | 7.9µM* | u | u | 10µM* | -8% | -14 | 16µM* | 10µM* | 4.6µM* | -17%
CCC1(C2CCN(Cc3cc4ccccc4o3)CC2)NC(=O)N(CC2COc3ccccc3O2)C1=O (stereo not drawn) | x | x | i | x | x | x | x | x | x | x
CCOC(=O)[C@@H](N)CCC(=O)N[C@@H](CSCc1ccccc1)C(=O)N[C@@H](C(=O)OCC)c1ccccc1 | x | -2% | x | x | x | x | x | x | x | x
Oc1ccccc1-c1nc(NCc2cccnc2)c2ccccc2n1 | 20µM* | u | i | -21% | -6% | 18 | u | u | u | 17%
O=C(Cc1ccc(Oc2ccccc2)cc1)NO | -6% | x | x | -21% | x | x | x | x | x | x
Cc1cc(C)cc(NC(=O)C2CC23CCN(Cc2ccc4ncccc4c2)CC3)c1 (stereo not drawn) | x | x | i | x | x | x | x | x | x | x
Nc1ccc(-c2cc3ccccc3[nH]2)cc1 | u | x | x | -19% | x | x | x | x | x | x
O=C(CNC(=O)C1COc2ccccc2O1)N/N=C\c1ccccc1Cl (stereo not drawn) | -13% | -8% | i | -15% | -2% | -12 | x | x | x | x
CN(C)c1ccc(C(=O)Nc2cccc(S(=O)(=O)NC3=NCCCCC3)c2)cc1 | 1% | x | i | -16% | u | u | x | x | x | x
O=c1cc(N2CCN(c3cccc(Cl)c3)CC2)[nH]c(=O)n1C1CCCCC1 | 1% | u | i | 4% | 5% | 4 | x | x | x | x
Cc1ccc(-c2nc3n(n2)Cc2ccccc2-3)cc1 | -24% | -33% | i | -54% | -9% | u | x | x | x | x
Cc1cc(Nc2nc3ccccc3[nH]c2=O)n(-c2ccccc2)n1 | 10µM* | -1% | i | -5% | -2% | -9 | 8.2µM* | -25% | 12µM* | 43%
CCCC(=O)N1CCN(c2ccc(NC(=O)c3ccc([N+](=O)[O-])o3)cc2Cl)CC1 | 5.6µM* | u | i | 11µM* | -12% | -82* | 3.7µM* | 13µM* | 23µM* | u
CC1CN(c2nc3ccccc3nc2SCC(=O)Nc2cccc(C(F)(F)F)c2)CC(C)O1 (stereo not drawn) | 16µM* | u | u | -32% | -23% | 1 | 23µM* | u | u | 29%
Cc1cc(C)cc(NS(=O)(=O)c2ccc(-c3cnc(C4CC4)o3)cc2)c1 | 7.9µM* | x | i | -108% | u | -6 | 8.2µM* | u | 5.2µM* | 15%
COc1cccc2c1C(=O)c1c(O)c3c(c(O)c1C2=O)C[C@](O)(C(C)=O)C[C@H]3O[C@@H]1C[C@@H](N)[C@@H](O)[C@@H](C)O1 | 1µM* | u | u | -86% | -72% | 9 | 1µM* | 0.52µM* | 4.1µM* | u
CC1(C)O[C@@H]2C[C@H]3[C@@H]4CCC5=CC(=O)C=C[C@]5(C)[C@@H]4[C@@H](O)C[C@]3(C)[C@]2(C(=O)CO)O1 | x | -2% | i | x | x | x | x | x | x | x
Cc1ccc(Sc2ccc(NC(=O)CCl)cc2)cc1C | u | 32µM* | u | -107% | 13µM* | 1 | x | x | x | x
COc1ccc2oc(=Nc3cc(F)ccc3F)c(C(N)=O)cc2c1 | 8.9µM* | -30% | i | -7% | -4% | 13 | u | 0% | -6% | 22%
Cc1ccc(NC(=O)CN(C)C(=O)c2cc(-c3ccccc3)nn2-c2ccccc2)cc1 | 11µM* | -3% | i | -1% | 1% | -23 | 18µM* | -22% | 16µM* | 9%
Cc1ccc(OCCCC(=O)Nc2ccc(Cl)c(S(=O)(=O)N3CCOCC3)c2)cc1 | 8.9µM* | -35% | i | -27% | u | -3 | u | u | 3% | 1%
SMILES | TGFb SMAD3 inh | ATXN2 expr inh | S2 tox | HepG2 tox-1 | uPA generation | Giardia kill | TGFb confirm | HepG2 tox-2 | CCL64 TGFb inh | TGFb COP inh
CN(CCO)C(=O)c1cn(C2CCCN(Cc3ccc(C(F)(F)F)cc3)C2)nn1 (stereo not drawn) | x | x | i | x | x | x | x | x | x | x
Cc1ccc(C)c(Nc2nn3c(=O)c4ccc(C(=O)NCCC5=CCCCC5)cc4nc3s2)c1 | u | 14% | i | -3% | x | x | x | x | x | x
COc1ccc(OC)c(NC(=O)NNC(=O)CCCOc2ccc(Cl)cc2C)c1 | u | -21% | i | -21% | 2% | 19 | 16µM* | -11% | 4% | 20%
O=C(Oc1c(CN2CCOCC2)cc(Cl)c2cccnc12)c1ccccc1 | 2.8µM* | 8.9µM* | 11µM* | 2.8µM* | -10% | -20 | -6% | u | u | 4%
CCOC(=O)Nc1nc(-c2ccccc2)c(C(=O)c2ccc(Cl)cc2)s1 | 8.9µM* | -12% | u | 16% | -8% | -9 | 7.3µM* | -9% | 9.2µM* | 3%
COc1cc(-c2cc(C)c3cccc(OC)c3n2)cc2c1OCCN(C(=O)CC1NC(=O)c3ccccc31)C2 (stereo not drawn) | x | x | i | x | x | x | x | x | x | x

High-throughput results from PubChem BioAssay.
